From PubChem BioAssay come the findings set out here.

“And” between values parts separate entries of the source, which are not always exact repeats. Equal values may be shown once. Where a structure was tested more than once in an assay, its records may differ in their call. The source made the active and inactive calls.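 The calls were made as follows, unless noted: active = compounds whose cell count with miR-34 switched on is under 0.7 times the count with it off; inactive = the rest.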

The nature of assay [1]: yeast 75Q aggregation reduction – 75Q-TubU reporter (AID 1593). Particulars: Yeast 75Q polyglutamine aggregation reporter.
Assay [2] can be described thus: blockers of cytochrome c efflux from mitochondria – biochemical, purified mitochondria (AID 1603).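 Also: mouse liver mitochondria challenged with calcium chloride; signal normalized to the plate average as 100%.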 Particulars: stronger effect = lower value.
A short description of assay [3]: polyglutamine aggregate formation blockers (AID 1604). The note with it: polyglutamine-induced protein aggregation inhibition assay; stronger effect = higher value; tested at 2.5 µM.
Assay [4] in a line: Wnt pathway potentiators raising nuclear beta-catenin – imaging, WNT3A-conditioned medium, mouse C2C12, NPC library, primary screen (AID 1117326; in the data active = nuclear beta-catenin stimulation mostly above about 4.2%, no sharp cut-off; inactive = mostly below about 10%). Particulars: stronger effect = higher value.
A short description of assay [5]: stimulators of insulin release from INS-1E, primary screen, cell-based, 5 mM glucose, NPC library (AID 1117329;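 active = compound raises insulin release from rat beta cells at 5 mM glucose, no numeric limit stated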). The note with it: rat INS-1E insulin secretion, at 10 µM, stronger effect = higher value.
Assay [6] is described as follows: growth inhibition of GSK3B-pretreated HCT116 cells – cell-based, CellTiter-Glo, 0.2 to 20 µM (AID 1117336;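 active = compounds lowering colon cancer cell viability after pretreatment blocking the GSK3B kinase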). The note with it: HCT116 viability after GSK3B inhibitor, at 20 µM, stronger effect = higher value. (Cellular ATP, detected with luciferase, serves as a proxy for viable cell number.)
Assay [7] is described as follows: inhibition of endothelial tube formation, primary screen, imaging, VEGF stimulated, CD31 staining, tube area, NPC library (AID 1117340;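 active = compound that reduces growth-factor-driven endothelial tube area in a mixed cell culture, no cutoff stated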). Particulars: VEGF-stimulated ADSC/ECFC co-culture, at 10 µM, stronger effect = higher value.
A short description of assay [8]: GLP1 release stimulators, primary, NCI-H716, NPC library (AID 1117341;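 active = compound raises GLP1 secretion from the human gut endocrine cells, with no numeric limit stated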). Particulars: NCI-H716 cells, at 10 µM, stronger effect = higher value.
Assay [9] in a line: HCT116 colon cancer cell growth inhibition, primary screen, CellTiter-Glo luminescence, NPC library (AID 1117342;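 active = compounds that lower survival of HCT116 colon cancer cells in the luminescence readout, no numeric limit stated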). Particulars: at 20 µM (top of the series).
The nature of assay [10]: reduced SW480 viability measured with CellTiter-Glo, NPC library, primary (AID 1117343;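 active = compounds that lower viability of the colon cancer cells in the luminescence readout, with no numeric limit stated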). The note with it: CellTiter-Glo luminescence; at 20 µM (top of the series).
The nature of assay [11]: NPC library primary testing for decreased DLD-1 cell viability via CellTiter-Glo (AID 1117346;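 active = compounds that lower survival of DLD-1 colon cancer cells in the luminescence readout, no cutoff given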). Particulars: DLD-1 viability, CellTiter-Glo luminescence; at 20 µM (top of the series).
Assay [12] has as its target 6-phosphogluconate dehydrogenase, decarboxylating (Homo sapiens) (UniProt P52209). The assay is described as follows: inhibition of human phosphogluconate dehydrogenase – biochemical, recombinant enzyme, NADPH absorbance, primary screen (AID 1159550;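 active = at least 20% inhibition of 6-phosphogluconate dehydrogenase activity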). Particulars: recombinant 6PGD, NADPH absorbance 341 nm; at 10 µM; stronger effect = higher value.
A short description of assay [13]: EMT-state selective cytotoxicity in co-culture – imaging, PC-3E GFP, TEM4-18 mCherry, primary screen (AID 1345086;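 active = compounds killing one labelled cell type while sparing the other, by normalised counts and ratio limits, not self-fluorescent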;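 as to all read-outs here: cells exposed to compound for 72 h before imaging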;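 as to red/green cell ratio (normalised): normalised mesenchymal count divided by normalised epithelial count so high means epithelial killing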). Particulars: PC-3E GFP / TEM4-18 mCherry co-culture, imaging cell counts, at 1 µM; for red/green cell ratio (normalised): actives lie on both sides.
Assay [14] concerns Aerobactin synthetase IucA (Klebsiella pneumoniae hvKP1). The assay is described as follows: IucA enzyme inhibition, primary screen, biochemical, Spectrum library (AID 1346200; call rule not given here;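 also: 100% = wells without compound and 0% = wells lacking enzyme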). Particulars: malachite green pyrophosphate, A620, at 8 µM, stronger effect = lower value.
Assay [15] can be described thus: viability loss with induced miR-34 in A549 – imaging, A549 dox-inducible miR-34, nuclei and caspase counts, primary screen (AID 1347080). Particulars: A549 miR-34 inducible, Hoechst nuclei count, 48 h.
A short description of assay [16]: MELAS cybrid and Rieske KO viability enhancers – cell-based, MELAS cybrids, Rieske KO mouse fibroblasts, CellTiter-Glo, primary screen (AID 1508586;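 active = mean z-score across replicates of 1.96 or higher in either the MELAS or the Rieske mutant cell line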;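 also: z relative to plate mean and SD of compound and empty wells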). The note with it: low glucose.
Assay [17] has as its target NAD(+) hydrolase SARM1 (Homo sapiens) (UniProt Q6SZW1). As to the kind of experiment: blocking NAD cleavage by SARM1 SAM-TIR – cell lysate, NAD-Glo luminescence (AID 1508614;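 active = compound whose remaining NAD level is above about 45 nM, limit read from the data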;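 also: higher remaining NAD means stronger inhibition of SARM1 NADase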). Particulars: SAM-TIR HEK293T lysate NADase, at 1 µM, stronger effect = higher value.
For assay [18], the target named is Mitogen-activated protein kinase 7 (Homo sapiens) (UniProt Q13164). As to the kind of experiment: Gal4-ERK5 driven luciferase induction – cell-based, HTS, primary screen (AID 1508626;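 active = luciferase signal above three times the same-plate solvent-only control wells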;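 also: luciferase driven by Gal4-ERK5 fusion binding five Gal4 sites before minimal TATA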). Particulars: HeLa Gal4-ERK5 transactivation, 18 h, at 5 µM, stronger effect = higher value.
A short description of assay [19]: galactose survival enhancers in mitochondrial complex I cybrids – cell-based, galactose medium, ATP luminescence, primary screen (AID 1645843;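 active = z-score of at least 1.8 in each of two replicates, scored against plate mean and spread of sample wells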;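 also: positive z means more ATP and so rescue of galactose-driven cybrid death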). Particulars: complex I mutant cybrid cells, 72 h, stronger effect = higher value.
Assay [20] in a line: P. berghei load reduction in hepatocytes – cell-based, HepG2, luciferase luminescence, HepG2 viability, primary screen (AID 624349; in the data active = parasite load remaining mostly below about 12%, no sharp cut-off; inactive = mostly above about 10%;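 also: 100% = mean of DMSO negative control wells on the same plate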). The note with it: P. berghei liver stage in HepG2, luciferase luminescence, concentration not given here; parasite load remaining: stronger effect = lower value; viability: measured here: HepG2 viability without parasites.
Where [21] appears, read: measured here: epithelial PC-3E GFP cell survival.
The mark [22] stands for this setting: measured here: mesenchymal TEM4-18 mCherry cell survival.
The mark [23] stands for this setting: measured here: relative caspase fold change +Dox/-Dox.
Where [24] appears, read: measured here: total cells with miR-34 induction, stronger effect = lower value.
Where [25] appears, read: measured here: total cells without miR-34 induction.
The mark [26] stands for this setting: MELAS cybrid survival, CellTiter-Glo 48 h, stronger effect = higher value.
The mark [27] stands for this setting: Rieske KO mouse fibroblast survival, CellTiter-Glo 72 h.

Sequence of NAD(+) hydrolase SARM1 (Homo sapiens) (Q6SZW1 whole entry, looked up, the tested form may be a part): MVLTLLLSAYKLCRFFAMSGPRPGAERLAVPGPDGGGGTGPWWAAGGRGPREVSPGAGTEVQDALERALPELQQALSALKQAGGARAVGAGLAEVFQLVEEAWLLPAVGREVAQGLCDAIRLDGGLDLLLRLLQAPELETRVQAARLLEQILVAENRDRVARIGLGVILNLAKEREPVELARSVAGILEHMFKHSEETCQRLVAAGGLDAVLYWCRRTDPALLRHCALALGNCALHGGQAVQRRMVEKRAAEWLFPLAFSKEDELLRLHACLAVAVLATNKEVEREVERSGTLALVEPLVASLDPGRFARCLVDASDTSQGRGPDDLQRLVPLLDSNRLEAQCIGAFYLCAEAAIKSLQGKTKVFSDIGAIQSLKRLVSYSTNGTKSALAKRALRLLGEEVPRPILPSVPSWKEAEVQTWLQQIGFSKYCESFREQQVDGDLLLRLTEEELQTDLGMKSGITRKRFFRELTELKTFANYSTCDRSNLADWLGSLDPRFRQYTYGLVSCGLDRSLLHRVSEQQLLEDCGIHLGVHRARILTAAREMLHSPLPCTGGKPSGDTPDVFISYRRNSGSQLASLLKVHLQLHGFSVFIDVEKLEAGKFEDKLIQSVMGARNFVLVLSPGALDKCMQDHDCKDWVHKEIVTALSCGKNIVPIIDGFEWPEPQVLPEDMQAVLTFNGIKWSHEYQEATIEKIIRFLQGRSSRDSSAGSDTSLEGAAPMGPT
Sequence of Mitogen-activated protein kinase 7 (Homo sapiens) (Q13164 whole entry, looked up, the tested form may be a part): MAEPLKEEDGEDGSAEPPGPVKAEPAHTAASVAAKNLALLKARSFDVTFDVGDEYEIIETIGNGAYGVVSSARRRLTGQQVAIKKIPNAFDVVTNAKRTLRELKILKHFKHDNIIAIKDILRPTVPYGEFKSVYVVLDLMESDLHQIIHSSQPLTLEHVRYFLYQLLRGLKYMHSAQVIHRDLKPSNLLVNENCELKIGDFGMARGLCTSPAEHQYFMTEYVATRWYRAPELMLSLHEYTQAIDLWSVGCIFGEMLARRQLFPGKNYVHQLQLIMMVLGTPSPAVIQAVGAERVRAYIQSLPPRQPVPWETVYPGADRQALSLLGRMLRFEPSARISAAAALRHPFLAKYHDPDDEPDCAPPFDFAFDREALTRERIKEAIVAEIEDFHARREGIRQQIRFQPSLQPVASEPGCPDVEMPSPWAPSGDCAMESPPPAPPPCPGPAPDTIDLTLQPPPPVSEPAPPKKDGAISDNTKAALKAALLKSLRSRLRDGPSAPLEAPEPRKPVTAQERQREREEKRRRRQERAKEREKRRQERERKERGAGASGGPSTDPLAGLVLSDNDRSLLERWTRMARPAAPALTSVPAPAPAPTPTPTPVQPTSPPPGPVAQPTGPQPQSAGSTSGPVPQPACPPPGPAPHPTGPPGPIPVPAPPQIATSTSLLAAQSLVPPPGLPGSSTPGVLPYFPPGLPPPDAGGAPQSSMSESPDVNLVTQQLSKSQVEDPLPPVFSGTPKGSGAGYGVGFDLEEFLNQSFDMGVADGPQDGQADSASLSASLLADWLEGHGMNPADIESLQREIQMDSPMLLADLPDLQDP
Sequence of 6-phosphogluconate dehydrogenase, decarboxylating (Homo sapiens) (P52209 whole entry, looked up): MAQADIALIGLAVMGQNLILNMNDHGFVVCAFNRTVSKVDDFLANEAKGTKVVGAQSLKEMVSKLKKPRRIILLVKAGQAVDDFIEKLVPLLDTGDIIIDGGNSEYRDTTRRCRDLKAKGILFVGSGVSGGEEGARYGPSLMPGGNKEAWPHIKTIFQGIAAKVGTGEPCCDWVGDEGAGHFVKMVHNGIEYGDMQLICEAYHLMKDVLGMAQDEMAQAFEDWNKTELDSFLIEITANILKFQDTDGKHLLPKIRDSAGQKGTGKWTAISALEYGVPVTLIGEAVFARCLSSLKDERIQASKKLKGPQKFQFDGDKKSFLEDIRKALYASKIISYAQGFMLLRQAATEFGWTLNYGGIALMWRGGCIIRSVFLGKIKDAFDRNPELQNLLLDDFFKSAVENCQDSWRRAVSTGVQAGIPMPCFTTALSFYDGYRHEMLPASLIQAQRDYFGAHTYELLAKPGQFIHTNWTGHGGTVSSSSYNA

For `NCC(CC(=O)O)c1ccc(Cl)cc1` (stereo not given), the score in assay [1] came out at 1.02. Also, in assay [2], the cytochrome c release ratio was determined as 0.97. The inhibition of aggregation in assay [3] came to 63.5%. Also, the nuclear beta-catenin stimulation is -0.5% (inactive) in [4] (at 10 µM) and 0.7% in assay [4] (stimulation, at 2 µM). Besides, the insulin secretion stimulation in assay [5] was 2.7% (inactive). The viability decrease in assay [6] was -7.8% (inactive). In assay [7], the tube area decrease is -22.1% (inactive). In assay [8], the GLP1 secretion stimulation was -2.6% (inactive). The inhibition of viability in assay [9] was -14.8% (inactive). The viability decrease (inhibition) in assay [10] was -1.8% (inactive); in assay [11], 7.35% (inactive). The inhibition in assay [12] is 5.14% (inactive). For the same molecule, the red/green cell ratio (normalised) in [13] is 0.69 (inactive). Besides, the figures for the normalised cell number in assay [13] (setting [21]) and in assay [13] (setting [22]) were 1.3 and 0.89, respectively. Further, the activity remaining in assay [14] is 103% (inactive). Further, the fold change in assay [15] (stronger effect = lower value) was 1.01 (inactive) and 0.984 (inactive) and 0.815 (inactive); in [15] (setting [23]), 1.78 and 1.11 and 0.933. Besides, the cell count in assay [15] (setting [24]) is 7900 and 7930 and 10200; in [15] (setting [25]), 7820 and 8060 and 12600. The z-score in assay [16] (setting [26]) is -0.717 (inactive); in assay [16] (setting [27]), -0.464; in [19], 0.635 (inactive). Besides, the remaining NAD in [17] is 10 nM (inactive). In addition, in assay [18], the luciferase signal is 56 AU (inactive).
In the case of `Clc1ccc(C(OCCN2CCCCC2)c2ccccc2)cc1` (stereo not given), in assay [1], the score stood at 1.14. Further, in assay [2], the cytochrome c release ratio is 1.33. Also, the inhibition of aggregation in assay [3] came out at 66.7%. Further, the parasite load remaining in assay [20] is 32.6% (inactive) and 77.7% (inactive). For the same molecule, the viability in assay [20] is 91.9% and 79.6%. Further, the nuclear beta-catenin stimulation in assay [4] (at 10 µM) is 3.4% (inactive); in assay [4] (stimulation, at 2 µM) it was 2.6%. The insulin secretion stimulation in assay [5] is 11.4% (inactive). Moreover, the viability decrease in assay [6] is -162% (inactive). The tube area decrease in assay [7] is 4.5% (inactive). Further, the GLP1 secretion stimulation in assay [8] is 7.9% (inactive). Besides, in [9], the inhibition of viability was 25.5% (inactive). The viability decrease (inhibition) in [10] was 72.3% (active); in assay [11] it was 26.4% (inactive). Besides, the inhibition in assay [12] was 14.2% (inactive). For the same molecule, the red/green cell ratio (normalised) in [13] is 0.83 (inactive). Further, the normalised cell number turned out to be 1.02 in assay [13] (setting [21]) and 0.85 in assay [13] (setting [22]). For the same molecule, the activity remaining in [14] was 103% (inactive). In addition, the fold change is 0.822 (inactive) in [15] (stronger effect = lower value) and 1.27 in [15] (setting [23]). The cell count came out at 7820 in [15] (setting [24]) and 9510 in [15] (setting [25]). In addition, the values for the z-score in assay [16] (setting [26]) and in [16] (setting [27]) were -1.82 (inactive) and -0.41, respectively. In addition, in assay [17], the remaining NAD was 10 nM (inactive). The luciferase signal in assay [18] was 180 AU (active).
`CCCCCCCCCCCCCCCC[N+](C)(C)C` came in with a score in assay [1] of 0.03. In [2], the cytochrome c release ratio was 2.11. This molecule also returned an inhibition of aggregation in [3] of 65.1%. Besides, the parasite load remaining in assay [20] was 86.4% (inactive) and 31.9% (inactive). The viability in [20] is 75.1% and 81.2%. In addition, the nuclear beta-catenin stimulation was 19.2% (inactive) in [4] (at 10 µM) and 9.4% in assay [4] (stimulation, at 2 µM). For the same molecule, the insulin secretion stimulation in assay [5] is -0.3% (inactive). In assay [6], the viability decrease was 100% (active). The tube area decrease in assay [7] is 109% (active). For the same molecule, in assay [8], the GLP1 secretion stimulation was 40.8% (active). Besides, the inhibition of viability in assay [9] was 102% (active). Moreover, the viability decrease (inhibition) in assay [10] was 123% (active); in [11], 104% (active). The inhibition in assay [12] was -5.61% (inactive). Further, the red/green cell ratio (normalised) in assay [13] was 0.49 (inactive). Further, the normalised cell number in assay [13] (setting [21]) amounted to 0.64; in assay [13] (setting [22]) it was 0.31. The activity remaining in assay [14] was 108% (inactive). Moreover, the fold change in [15] (stronger effect = lower value) was 0.616 (active) and 0.9 (inactive); in [15] (setting [23]), 3.21 and 2.28. Moreover, the cell count in assay [15] (setting [24]) is 4400 and 4060; in assay [15] (setting [25]), 7150 and 4510. In addition, the z-score in assay [16] (setting [26]) is -0.416 (inactive); in [16] (setting [27]), -0.288. Moreover, the remaining NAD in assay [17] is 10 nM (inactive). Further, the luciferase signal in assay [18] was 96 AU (inactive).
For `C=C1C[C@@H]2[C@H](CC[C@]3(C)C(=O)CC[C@@H]23)[C@@]2(C)C=CC(=O)C=C12`, the parasite load remaining in [20] is 41% (inactive). This molecule displayed a viability in [20] of 86.7%. In addition, the nuclear beta-catenin stimulation in [4] (at 10 µM) was 2.3% (inactive); in assay [4] (stimulation, at 2 µM), -0.3%. In assay [5], the insulin secretion stimulation was 12.9% (inactive). Also, in [6], the viability decrease was 2.6% (inactive). Moreover, the tube area decrease in assay [7] is 6.3% (inactive). For the same molecule, the GLP1 secretion stimulation in [8] was 8.3% (inactive). Further, the inhibition of viability in assay [9] was -12.1% (inactive). The viability decrease (inhibition) is 24.7% (inactive) in assay [10] and -20.4% (inactive) in assay [11]. The z-score was 0.961 (inactive) in [16] (setting [26]) and 0.0493 in assay [16] (setting [27]). Besides, in assay [17], the remaining NAD is 10 nM (inactive). Moreover, the luciferase signal in assay [18] was 60 AU (inactive).

As usually defined, the inhibition is the drop in the measured response relative to a control, in per cent. A word on the viability: it is a per cent measure of how many cells are alive, often set against a control.
